Measurements as given in PubChem BioAssay AID1159580 (chemical genetic matrix, 2015).
Out of some 5,500 compounds screened, about 2,000 (36%) were called active. Inconclusive results (about 18%) are left out. No stated cut-off is given here; in the data, active means normalized growth mostly below about 0.91 (no sharp cut-off); inconclusive means no clear call, values can overlap the other calls; inactive means mostly above about 0.92. This is one part of the list.

Test: chemical genetic growth profiling, strain panel (AID 1159580);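 further: tested at 20 µM; growth read once vehicle control cultures reached saturation at 30 °C; 1 = growth at the plate median or of vehicle wells; lower values mean less growth of the strain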
Conditions: growth OD

Measured: normalized growth

O=c1[nH]cnc2c1ncn2C1O[C@H](CO)[C@@H](O)[C@H]1O (some centres undefined)
inactive: S. cerevisiae deletion strains, locus YJR075W, strain HOC1, hits give low values 1.01 | S. cerevisiae deletion strains, locus YKL009W, strain mrt4, hits give low values 0.979 | S. cerevisiae deletion strains, locus YKL068W, hits give low values 1.01 | S. cerevisiae deletion strains, locus YKL085W, strain MDH1 (second series), hits give low values 0.998 | S. cerevisiae deletion strains, locus YKL085W, strain MDH1, hits give low values 0.998 | S. cerevisiae deletion strains, locus YKL160W, strain elf1, hits give low values 0.986 | S. cerevisiae deletion strains, locus YKL190W, strain CNB1, hits give low values 1 | S. cerevisiae deletion strains, locus YKR001C, strain vps1, hits give low values 1.06 | S. cerevisiae deletion strains, locus YKR026C, strain gcn3, hits give low values 0.984 | S. cerevisiae deletion strains, locus YKR091W, strain srl3, hits give low values 0.986 | S. cerevisiae deletion strains, locus YLL001W, strain dnm1, hits give low values 1.01 | S. cerevisiae deletion strains, locus YLL026W, hits give low values 0.993 | S. cerevisiae deletion strains, locus YLL041C, strain sdh2, hits give low values 1 | S. cerevisiae deletion strains, locus YLR027C, strain aat2, hits give low values 0.994 | S. cerevisiae deletion strains, locus YLR039C, strain RIC1, hits give low values 1.04 | S. cerevisiae deletion strains, locus YLR058C, strain SHM2, hits give low values 0.999 | S. cerevisiae deletion strains, locus YLR102C, strain apc9, hits give low values 1.04 | S. cerevisiae deletion strains, locus YLR113W, strain HOG1, hits give low values 0.978 | S. cerevisiae deletion strains, locus YLR221C, strain rsa3, hits give low values 0.96 | S. cerevisiae deletion strains, locus YLR258W, strain gsy2, hits give low values 0.99 | S. cerevisiae deletion strains, locus YLR262C, strain YPT6 (second series), hits give low values 1.02 | S. cerevisiae deletion strains, locus YLR262C, strain YPT6, hits give low values 1.05 | S. cerevisiae deletion strains, locus YLR268W, strain sec22, hits give low values 1.05 | S. cerevisiae deletion strains, locus YLR320W, strain mms22, hits give low values 0.959 | S. cerevisiae deletion strains, locus YLR330W, strain CHS5, hits give low values 1.01 | S. cerevisiae deletion strains, locus YLR342W, strain FKS1 (second series), hits give low values 0.996 | S. cerevisiae deletion strains, locus YLR342W, strain FKS1, hits give low values 0.989 | S. cerevisiae deletion strains, locus YLR357W, strain rsc2, hits give low values 0.971 | S. cerevisiae deletion strains, locus YLR370C, strain arc18, hits give low values 0.991 | S. cerevisiae deletion strains, locus YLR371W, strain rom2, hits give low values 1.01 | S. cerevisiae deletion strains, locus YLR384C, strain iki3, hits give low values 0.969 | S. cerevisiae deletion strains, locus YLR418C, strain cdc73, hits give low values 1.01 | S. cerevisiae deletion strains, locus YML016C, strain PPZ1, hits give low values 1 | S. cerevisiae deletion strains, locus YML032C, strain rad52, hits give low values 1.01 | S. cerevisiae deletion strains, locus YML120C, strain ndi1, hits give low values 1.01 | S. cerevisiae deletion strains, locus YML124C, strain tub3, hits give low values 1.02 | S. cerevisiae deletion strains, locus YMR058W, strain fet3, hits give low values 0.992 | S. cerevisiae deletion strains, locus YMR078C, strain ctf18, hits give low values 1.06 | S. cerevisiae deletion strains, locus YMR125W, strain sto1, hits give low values 1.01 | S. cerevisiae deletion strains, locus YMR129W, hits give low values 0.997 | S. cerevisiae deletion strains, locus YMR205C, strain PFK2, hits give low values 0.984 | S. cerevisiae deletion strains, locus YMR223W, strain ubp8, hits give low values 1.01 | S. cerevisiae deletion strains, locus YMR231W, strain pep5, hits give low values 0.977 | S. cerevisiae deletion strains, locus YMR263W, strain SAP30, hits give low values 1 | S. cerevisiae deletion strains, locus YMR307W, strain GAS1, hits give low values 1.01 | S. cerevisiae deletion strains, locus YNL067W, strain RPL9B, hits give low values 1.01 | S. cerevisiae deletion strains, locus YNL071W, strain lat1, hits give low values 1 | S. cerevisiae deletion strains, locus YNL153C, strain GIM3, hits give low values 0.99 | S. cerevisiae deletion strains, locus YNL183C, strain NPR1, hits give low values 0.908 | S. cerevisiae deletion strains, locus YNL209W, strain ssb2, hits give low values 0.995 | S. cerevisiae deletion strains, locus YNL233W, strain BNI4, hits give low values 1.02 | S. cerevisiae deletion strains, locus YNL248C, strain rpa49, hits give low values 0.902 | S. cerevisiae deletion strains, locus YNL250W, strain rad50, hits give low values 1.03 | S. cerevisiae deletion strains, locus YNL271C, strain bni1, hits give low values 1.04 | S. cerevisiae deletion strains, locus YNL298W, strain CLA4, hits give low values 1.03 | S. cerevisiae deletion strains, locus YNL307C, strain MCK1, hits give low values 1.05 | S. cerevisiae deletion strains, locus YNL322C, strain KRE1 (second series), hits give low values 0.985 | S. cerevisiae deletion strains, locus YNR049C, strain mso1, hits give low values 0.978 | S. cerevisiae deletion strains, locus YNR052C, strain pop2, hits give low values 1.02 | S. cerevisiae deletion strains, locus YOL012C, strain htz1 1.16 | S. cerevisiae deletion strains, locus YOL147C, strain pex11, hits give low values 1.04 | S. cerevisiae deletion strains, locus YOR001W, strain rrp6, hits give low values 0.994 | S. cerevisiae deletion strains, locus YOR061W, strain CKA2, hits give low values 1.01 | S. cerevisiae deletion strains, locus YOR069W, strain VPS5, hits give low values 1 | S. cerevisiae deletion strains, locus YOR070C, strain gyp1, hits give low values 0.991 | S. cerevisiae deletion strains, locus YOR080W, strain dia2, hits give low values 0.99 | S. cerevisiae deletion strains, locus YOR083W, strain WHI5, hits give low values 0.998 | S. cerevisiae deletion strains, locus YOR106W, strain vam3, hits give low values 1.01 | S. cerevisiae deletion strains, locus YOR136W, strain idh2, hits give low values 1.02 | S. cerevisiae deletion strains, locus YOR144C, strain elg1, hits give low values 1.03 | S. cerevisiae deletion strains, locus YOR184W, strain ser1, hits give low values 1.05 | S. cerevisiae deletion strains, locus YOR231W, strain MKK1, hits give low values 0.982 | S. cerevisiae deletion strains, locus YOR265W, strain rbl2, hits give low values 0.984 | S. cerevisiae deletion strains, locus YOR270C, strain vph1, hits give low values 0.987 | S. cerevisiae deletion strains, locus YOR290C, strain snf2, hits give low values 1 | S. cerevisiae deletion strains, locus YOR316C, strain cot1, hits give low values 1.04 | S. cerevisiae deletion strains, locus YPL051W, strain arl3, hits give low values 0.977 | S. cerevisiae deletion strains, locus YPL055C, strain LGE1, hits give low values 1.03 | S. cerevisiae deletion strains, locus YPL078C, strain atp4, hits give low values 1 | S. cerevisiae deletion strains, locus YPL106C, strain sse1, hits give low values 1.02 | S. cerevisiae deletion strains, locus YPL240C, strain hsp82, hits give low values 0.984 | S. cerevisiae deletion strains, locus YPL241C, strain CIN2, hits give low values 1 | S. cerevisiae deletion strains, locus YPL256C, strain CLN2, hits give low values 0.965 | S. cerevisiae deletion strains, locus YPR119W, strain clb2, hits give low values 1.06 | S. cerevisiae deletion strains, locus YPR141C, strain kar3, hits give low values 1.03 | S. cerevisiae deletion strains, locus YPR163C, strain tif3, hits give low values 1.02 | S. cerevisiae deletion strains, locus YPR167C, strain met16, hits give low values 1.02 | S. cerevisiae deletion strains, strain wtn01, hits give low values 1.04 | S. cerevisiae strains, strain wild type, hits give low values 1.01
